From PubChem BioAssay
hNpr1 antagonist = Natriuretic polypeptide receptor (hNpr1) antagonism - Primary qHTS; HEK293 hNpr1 GloSensor cGMP, ANP-stimulated luminescence; Potency, µM (titrated, usually from 46.3 µM), actives largely listed as inhibitors; 76,000 tested, 1.6% active; calls by dose curve; also: nearly all actives have a fitted effect of over 60% in size
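Compound pre-incubated 30 min at room temperature on GloSensor-loaded HEK293 cells stably carrying hNpr1 and the pGS-40F cGMP biosensor. Stimulation uses hNppA at 0.1 nM final; luminescence is taken at baseline and 20 min post-agonist.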
HEK cytotox = Cytotoxic Profiling in HEK 293 Cell Line of Diverse Libraries Using Quantitative High-Throughput Screening; AID 1345083, 2018; Potency, µM (titrated, usually from 115 µM), actives largely listed as inhibitors; 94,000 tested, 6.6% active; HEK 293 viability, ATP luminescence (CellTiter-Glo), 48-72 h; also: nearly all actives have a fitted effect of over 60% in size
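Luminescence from cellular ATP, measured with CellTiter-Glo, indicates HEK 293 viability. Cells plated at 250 cells/well are treated with compound for 48 or 72 hr at 37 degree Celsius before reagent addition.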
FLuc inh = Firefly luciferase inhibition profiling of diverse chemical library using quantitative high-throughput screening; purified P. pyralis luciferase, luminescence, biochemical; Potency, µM (highest dose often 115 µM), most hits filed as inhibitors; 76,000 tested, 2.5% active; AID 1347043, 2019; also: nearly all actives have a fitted effect of over 65% in size
Target sequence (P08659 whole entry, looked up): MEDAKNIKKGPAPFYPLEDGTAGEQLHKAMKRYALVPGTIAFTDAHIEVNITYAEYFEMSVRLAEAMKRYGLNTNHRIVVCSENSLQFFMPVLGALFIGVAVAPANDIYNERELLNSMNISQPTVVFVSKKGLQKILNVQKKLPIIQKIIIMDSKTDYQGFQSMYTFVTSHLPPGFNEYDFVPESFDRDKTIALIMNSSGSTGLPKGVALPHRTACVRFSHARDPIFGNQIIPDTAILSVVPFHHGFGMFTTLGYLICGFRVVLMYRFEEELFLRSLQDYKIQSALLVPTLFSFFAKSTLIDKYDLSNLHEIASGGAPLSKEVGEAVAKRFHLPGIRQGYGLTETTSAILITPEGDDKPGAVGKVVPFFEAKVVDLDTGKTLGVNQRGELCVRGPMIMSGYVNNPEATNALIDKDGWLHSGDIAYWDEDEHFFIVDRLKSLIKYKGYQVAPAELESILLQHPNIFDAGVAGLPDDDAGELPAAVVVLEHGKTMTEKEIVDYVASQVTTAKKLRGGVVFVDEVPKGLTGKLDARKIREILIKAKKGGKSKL
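Inhibitors were tested against purified firefly luciferase in a biochemical, low-substrate format (both substrates at 10uM) and luminescence measured with a CCD imager.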
SNCA viab count = GF-AFC viability counterscreen for inhibitors of alpha-synuclein gene (SNCA) expression; HEK-293-SNCA-luc viability, GF-AFC fluorescence, 24 h; AID 1671193, 2021; Potency, µM (series often up to 57.1 µM), most hits filed as cytotoxic; 150,000 tested, 0.12% active; also: nearly all actives have a fitted effect of over 30% in size
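Cytotoxicity counterscreen: after 24 h compound treatment of genome-edited SNCA-luciferase HEK-293 cells, live-cell protease substrate GF-AFC read by fluorescence after 30 min; activity scaled between DMSO (0%) and medium-only (-100%), curves Hill-fitted.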
NIH3T3 tox = Cytotoxic Profiling in NIH 3T3 Cell Line of Diverse Libraries Using Quantitative High-Throughput Screening; NIH 3T3 viability, CellTiter-Glo ATP luminescence, 48-72 h; Potency, µM (titrated, usually from 96.7 µM), most hits filed as inhibitors; 94,000 tested, 4.3% active; also: nearly all actives have a fitted effect of over 55% in size
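First NIH 3T3 cells are plated at 400 cells/well; next compound is pinned in; then plates incubate 48 or 72 hr at 37 °C; finally CellTiter-Glo is added and luminescence read after 10 min.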
SNCA expr inh = Primary qHTS assay for inhibitors of alpha-synuclein gene (SNCA) expression; Potency, µM (top dose mostly 57.2 µM), usual class: inhibitors; 140,000 tested, 0.17% active; HEK-293 SNCA-luciferase knock-in, luminescence, 24 h; AID 1671194, 2021; also: nearly all actives have a fitted effect of over 45% in size
NPR1 antag cnf = Natriuretic polypeptide receptor (hNpr1) antagonism - Confirmation | shares compounds with hNpr1 antagonist | HEK293 hNpr1 cGMP GloSensor luminescence, ANP-stimulated | Potency, µM (titrated, usually from 57.6 µM), hits mostly inhibitors | 1,400 tested, 76% active; calls by dose curve; also: nearly all actives have a fitted effect of over 70% in size
NPR2 antag = Natriuretic polypeptide receptor (hNpr2) antagonism - Subtype selectivity assay | shares compounds with hNpr1 antagonist | HEK293 hNpr2 GloSensor cGMP luminescence, CNP-stimulated | Potency, µM (top dose mostly 57.6 µM), hits mostly inhibitors | 1,400 tested, 67% active | AID 1347046, 2019; calls by dose curve; also: nearly all actives have a fitted effect of over 70% in size
FLuc counter = Natriuretic polypeptide receptor (hNpr1) antagonism - Confirmation firefly luciferase (FLuc) inhibition counterscreen; shares compounds with hNpr1 antagonist; purified FLuc enzyme, luminescence, Km substrate; Potency, µM (doses to about 57.6 µM), most hits filed as inhibitors; 1,400 tested, 0.7% active
GloSensor cGMP = Natriuretic polypeptide receptor (hNpr1) antagonism - Counterscreen GloSensor control cell line | shares compounds with hNpr1 antagonist | HEK293 GloSensor cGMP, SNP-stimulated, luminescence | Potency, µM (top dose mostly 57.6 µM), hits mostly inhibitors | 1,400 tested, 69% active | AID 1347051, 2019; calls by dose curve; also: nearly all actives have a fitted effect of over 70% in size
Large screens that a line does not name were inactive (follow-up assays come after a bar, where shown). Compounds with a hit are over-represented: about 7.2% of the library has one in this group of screens. Unless noted, calls follow the shape of the dose curve; as a rule, active = well fitted curve in the direction sought with a large enough effect; inconclusive = small, poorly fitted or top-dose-only effect, or another doubt; inactive = no such curve, though single readings can be large; an effect the other way counts as inactive or inconclusive.

COc1ccc(CN2Cc3[nH]cnc3C[C@H]2C(=O)NCc2ccccc2)c2ccccc12	hNpr1 antagonist inconclusive, HEK cytotox 89.1µM, SNCA viab count inconclusive, NIH3T3 tox inconclusive | NPR1 antag cnf inconclusive | NPR2 antag inconclusive | FLuc counter inactive | GloSensor cGMP inactive
CC(C)(C)C(=O)N1CCCC2(CN[S+](=O)([O-])c3cccnc3O2)C1 (configuration not stated)	none (no result: hNpr1 antagonist, FLuc inh)
CCc1ccc(C(=O)N2[C@@H]3CC[C@H]2CC(NC(=O)c2ccncc2)C3)cc1 (some centres not stated)	none
COc1ccccc1Nc1ccnc(N2CCCC(C(=O)NCC(F)F)C2)n1 (configuration not stated)	HEK cytotox inconclusive, NIH3T3 tox inconclusive (no result: hNpr1 antagonist, FLuc inh)
COCCNC(=O)[C@@H]1C[C@@H](O)CN1C1CCN(C(=O)CN2CCCCCC2)CC1	none
COc1ccc(-c2noc(CC3CCN(C(=O)c4cc(Cl)ccc4OC)CC3)n2)cc1	HEK cytotox 32µM, SNCA viab count inconclusive, NIH3T3 tox inconclusive, SNCA expr inh inconclusive | NPR1 antag cnf 22µM | NPR2 antag 24µM | FLuc counter inactive | GloSensor cGMP 22µM
O=C(NC[C@H]1Cn2c(-c3ccc4c(c3)OCCO4)cnc2CO1)Nc1ccccc1	hNpr1 antagonist inconclusive, HEK cytotox 100µM, NIH3T3 tox 89.1µM | NPR1 antag cnf inconclusive | NPR2 antag inconclusive | FLuc counter inactive | GloSensor cGMP inactive
Cc1ccc(C(=O)N2CCC(n3cc(-c4nc(C5CC5)no4)nn3)C2)s1 (configuration not stated)	hNpr1 antagonist 16µM, HEK cytotox inconclusive | NPR1 antag cnf 24µM | NPR2 antag 24µM | FLuc counter inactive | GloSensor cGMP 14µM
COc1ccccc1OCCNC(=O)C1CCc2ncc(-c3ccc(F)cc3)n2C1 (configuration not stated)	hNpr1 antagonist inconclusive, HEK cytotox inconclusive | NPR1 antag cnf 19µM | NPR2 antag 19µM | FLuc counter inactive | GloSensor cGMP inactive
O=C(Nc1ccc2c(N3CCCCC3)ncnc2c1)c1ccc(F)c(F)c1	none
CCNc1cc(N2CCC(CCC(=O)Nc3cc(C)ccc3OC)CC2)ncn1	HEK cytotox inconclusive, FLuc inh inconclusive, NIH3T3 tox inconclusive
COc1nccc(N2CCC(CC(=O)N3CCCN(c4ncccn4)CC3)CC2)n1	hNpr1 antagonist 22.4µM, HEK cytotox inconclusive | NPR1 antag cnf 24.3µM | NPR2 antag inconclusive | FLuc counter inactive | GloSensor cGMP inconclusive
O=C(Nc1ccccc1)N1CC(Oc2ccc(-c3noc(-c4ccncc4)n3)cc2)C1	hNpr1 antagonist 11µM, HEK cytotox inconclusive | NPR1 antag cnf 6.1µM | NPR2 antag 8.6µM | FLuc counter inactive | GloSensor cGMP 6.1µM
CN(C)C[C@@H]1CN(S(C)(=O)=O)C[C@H]1NC(=O)CCC1CCCC1	none
COc1cccc(CN2CCN(c3nc4c(s3)c(C)nn4C)CC2=O)c1	hNpr1 antagonist inconclusive, HEK cytotox inconclusive, SNCA viab count inconclusive, NIH3T3 tox inconclusive, SNCA expr inh inconclusive | NPR1 antag cnf inconclusive | NPR2 antag inconclusive | FLuc counter inactive | GloSensor cGMP inconclusive
Cc1c(CN(C)c2cc(C3CC(O)C3)nc(N)n2)[nH]c2ccccc12 (configuration not stated)	hNpr1 antagonist 0.631µM, NIH3T3 tox inconclusive, SNCA expr inh inconclusive | NPR1 antag cnf 0.432µM | NPR2 antag 0.863µM | FLuc counter inactive | GloSensor cGMP 0.432µM
CCc1noc(CC2CCOC3(CCN(S(=O)(=O)c4ccc(C(C)C)cc4)CC3)C2)n1 (configuration not stated)	hNpr1 antagonist 10µM, HEK cytotox inconclusive, NIH3T3 tox inconclusive | NPR1 antag cnf 17µM | NPR2 antag 19µM | FLuc counter inactive | GloSensor cGMP 12µM
Cc1ccc(C(=O)N2CCC(Cc3nc(-c4ccccc4)no3)CC2)c(C)c1	hNpr1 antagonist 6.31µM, HEK cytotox 50.1µM, NIH3T3 tox inconclusive | NPR1 antag cnf 3.85µM | NPR2 antag 5.44µM | FLuc counter inactive | GloSensor cGMP 3.85µM
CCOc1ccccc1C1NC(=O)N(CC(=O)Nc2cccc(C(C)C)c2)C2=C1C(=O)OC2 (configuration not stated)	hNpr1 antagonist inconclusive, HEK cytotox inconclusive, NIH3T3 tox inconclusive | NPR1 antag cnf inconclusive | NPR2 antag inconclusive | FLuc counter inactive | GloSensor cGMP inconclusive
O=C(Nc1ccc(F)c(Cl)c1)C1=NO[C@@H]2CN(Cc3cccnc3)C[C@H]12	hNpr1 antagonist 28.2µM, HEK cytotox inconclusive, NIH3T3 tox inconclusive | NPR1 antag cnf 35.3µM | NPR2 antag 35.3µM | FLuc counter inactive | GloSensor cGMP 31.4µM
Cc1ccc(SCCN(C)c2cc(C3CC(O)C3)nc(N)n2)cc1 (configuration not stated)	hNpr1 antagonist 12.6µM, HEK cytotox 28.2µM, NIH3T3 tox inconclusive, SNCA expr inh inconclusive | NPR1 antag cnf 24.3µM | NPR2 antag 21.7µM | FLuc counter inactive | GloSensor cGMP 21.7µM
Cc1ccc(Cl)cc1NC(=O)c1cnc(-c2ccccc2)nc1-c1ccncc1	hNpr1 antagonist inconclusive, NIH3T3 tox inconclusive | NPR1 antag cnf inconclusive | NPR2 antag inconclusive | FLuc counter inactive | GloSensor cGMP inactive
O=C(NCc1ccc2c(c1)OCO2)c1csc(N2CCN(c3ccc(F)cc3)CC2)n1	hNpr1 antagonist 10µM, HEK cytotox 28µM, SNCA viab count inconclusive, NIH3T3 tox inconclusive, SNCA expr inh inconclusive | NPR1 antag cnf 8.6µM | NPR2 antag 11µM | FLuc counter inactive | GloSensor cGMP 9.7µM
